This is an account of results in PubChem BioAssay AID1063 (University of Pittsburgh Molecular Library Screening Center, 2008).

In all, about 200,000 compounds went through this assay and about 18,000 (9%) were called active. Rule as the data show it: active = inhibition above about 50%; inactive = the rest. The full list was thinned out, with actives kept by preference.

This assay can be described thus: antileishmanial activity against promastigotes – primary screen (AID 1063).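 Also: promastigotes grown with compound for 44 hours at 28 °C.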 The note with it: Leishmania major promastigotes, resazurin fluorescence viability; at 10 µM; active compounds read high.
In general, inhibition refers to the drop in the measured response relative to a control, in per cent. `Cc1ccc(/C=N\n2c(-c3ccccc3)n[nH]c2=S)s1`: the inhibition was 0.81% (inactive).
Next, `O=C(CSc1nc2[nH]ncc2c(=O)n1-c1ccccc1)N1CCCc2ccccc21`: 15.2% (inactive); `O=C(NCC(=O)N(CC1CCCO1)C(C(=O)NC1CCCCC1)c1ccccc1)c1ccco1` (configuration not stated): -4.69% (inactive); `O=c1cc(CO)oc(CN2CCC(Cc3ccccc3)CC2)c1O`: -2.15% (inactive).
In the case of `CN(NC(=O)C1CC(=O)N(c2ccccc2)C1)C1=NS(=O)(=O)c2ccccc21` (configuration not stated), the inhibition was -0.26% (inactive).
Regarding `Cc1cc(C)n(CC(O)CN(c2ccccc2)S(=O)(=O)c2ccc3ccccc3c2)n1` (configuration not stated), the inhibition is 61.1% (active).
As to `Nc1nnc(SCn2nnc3ccccc3c2=O)s1`, the inhibition was -7.44% (inactive).
For `COC(=O)c1ccc(/C=N/N2C(C)CCCC2C)cc1` (configuration not stated), the inhibition was 1.84% (inactive).
Turning to `CCOC(=O)c1nc(Nc2ccc(C(=O)OC)cc2)c2ccccc2n1`, the inhibition is 16.3% (inactive).
For `CCOC(=O)C1(Cc2ccc(Cl)cc2)CCN(C(=O)C2=NNC(=O)CC2)CC1`, the inhibition was 0.36% (inactive).
As to `O=C(NC(=S)Nc1cccc(-c2ccc(CO)o2)c1)c1cccs1`, the inhibition was -1.96% (inactive).
With `O=C(c1cccc(F)c1)N1CCN(c2ccc([N+](=O)[O-])c(N3CCCCC3)c2)CC1`, the inhibition is 4.09% (inactive).
In the case of `O=[N+]([O-])c1cc(S(=O)(=O)CCCN2CCOCC2)ccc1F` it was 1.38% (inactive).
With `COC(=O)[C@H](C)NC(=O)Nc1ccc(OC(F)(F)F)cc1`, the inhibition was -4.5% (inactive).
Turning to `Cc1ccccc1OCc1nnc(SCC(=O)N2c3ccccc3Sc3ccc(Cl)cc32)o1`, the inhibition was 11.3% (inactive).
`O=C(CCN1C(=O)c2ccccc2C1=O)NCCCn1ccnc1`: the inhibition was -10.1% (inactive).
For the compound `C/C(=N\NC(=S)NCc1ccccc1)C1CCCCC1`, the inhibition was 89.9% (active).
In the case of `COc1ccc(C2CC(c3ccc(Cl)cc3Cl)Nc3nc(N)nn32)cc1OC` (configuration not stated) it was -5% (inactive).
Turning to `Cc1ccn2cc(C(=O)NC3CCN(Cc4ccccc4)CC3)nc2c1`, the inhibition is 4.6% (inactive).
For `CCOP(=O)(OCC)C(Nc1cccc(C)c1)c1ccc(F)cc1` (configuration not stated), the inhibition is 61.2% (active).
For `CCOC(=O)C1=C(C)NC(SC)=NC1c1ccccc1` (configuration not stated), the inhibition was 8.85% (inactive).
In the case of `CCOC(=O)COc1ccc(Cl)cc1C1NC(=O)NC(C)=C1C(C)=O` (configuration not stated), the inhibition is 0.61% (inactive).
In the case of `Cc1ccc(NC(=S)N(CCCN2CCC(C)CC2)Cc2ccco2)cc1` it was 37.4% (inactive); in that of `CC(=O)c1ccc(N=C2SCCCN2C(=O)C2CCCCC2)cc1`, 85.8% (active); in that of `ClC1(Cl)CC1CSc1ncn[nH]1` (configuration not stated), 3.37% (inactive).
Consider `Cc1cnc(C(=O)OCC(=O)N2CCc3ccccc32)cn1`, for which the inhibition is 5.21% (inactive).
Turning to `O=C(c1ccc(Cl)c(Cl)c1)N1CCCC1`, the inhibition is -4.87% (inactive).
